# Sampled rows, rich in hits. Any-hit rate of the full collection: about 10%.
# HP1b chromo inh: blocks HP1-beta chromodomain binding to methylated histone tails | P83916 | AlphaScreen HP1-beta / biotin-H3K9me3 peptide binding | Potency, µM (series often up to 114 µM), for inactives: at the top dose activity change, negative = inhibition, hits mostly inhibitors | hit rate 0.56% among 390,000; further: nearly all actives have a fitted effect of over 70% in size
#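 AlphaScreen: HP1-beta (50 nM) preformed 30 min with biotin-H3(1-18)K9me3 peptide (50 nM) in PBS pH 7.4, 0.01% Tween-20. Compound added for 30 min at RT, then streptavidin donor/nickel chelate acceptor beads (10 ug/mL) for 30 min.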
# JMJD2A Tudor inh: blocks the human JMJD2A Tudor domain; O75164; AlphaScreen JMJD2A-Tudor / H3K4me3 peptide binding; Potency, µM (doses to about 114 µM), for the others: top-dose activity change, negative = inhibition, actives largely listed as inhibitors; hit rate 4.4% among 390,000; further: on the % scale 0 is the no-effect control and ±100 the full control effect; nearly all actives have a fitted effect of over 50% in size
# G9a block: blocks human histone lysine methyltransferase G9a; Potency, µM (titrated, usually from 102 µM), inactives show at the highest dose activity, negative = inhibition, usual class: inhibitors; Q96KQ7; G9a H3K9 monomethylation, AlphaScreen, 2 h; hit rate 8.8% among 350,000; further: on the % scale 0 is the no-effect control and ±100 the full control effect; nearly all actives have a fitted effect of over 75% in size
#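 Step 1: enzyme (final 20 nM) with compound, 15 min RT. Step 2: substrate peptide 500 nM and SAM 20 uM, 2 h RT. Step 3: anti-H3K9me1 antibody and AlphaScreen beads, 10 min, then plate read.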
# GLS inh: inhibitors of human glutaminase (GLS); O94925; Potency, µM (highest dose often 45.5 µM), without a hit: top-dose activity change, negative = inhibition, hits mostly inhibitors; hit rate 0.21% among 410,000; GLS enzymatic activity, qHTS titration; AID 624170; further: on the % scale 0 is the no-effect control and ±100 the full control effect
# Target sequence (O94925 whole entry, looked up): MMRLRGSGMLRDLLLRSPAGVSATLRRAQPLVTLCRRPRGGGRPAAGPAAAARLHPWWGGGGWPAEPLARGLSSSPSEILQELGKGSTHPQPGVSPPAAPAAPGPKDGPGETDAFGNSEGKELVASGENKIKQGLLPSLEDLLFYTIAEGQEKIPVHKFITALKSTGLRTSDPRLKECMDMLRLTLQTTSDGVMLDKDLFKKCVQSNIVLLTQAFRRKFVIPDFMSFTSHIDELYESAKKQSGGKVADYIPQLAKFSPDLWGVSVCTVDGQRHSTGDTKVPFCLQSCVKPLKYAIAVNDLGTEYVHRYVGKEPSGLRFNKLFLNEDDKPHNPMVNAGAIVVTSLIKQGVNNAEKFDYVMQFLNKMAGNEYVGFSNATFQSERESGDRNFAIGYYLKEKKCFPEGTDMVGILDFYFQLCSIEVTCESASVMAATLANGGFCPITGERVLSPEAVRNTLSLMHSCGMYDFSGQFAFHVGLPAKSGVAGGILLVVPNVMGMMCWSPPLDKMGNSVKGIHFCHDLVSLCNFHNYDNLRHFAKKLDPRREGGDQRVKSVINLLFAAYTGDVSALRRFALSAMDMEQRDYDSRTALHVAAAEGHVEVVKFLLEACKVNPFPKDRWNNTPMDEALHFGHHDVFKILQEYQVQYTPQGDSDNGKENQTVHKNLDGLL
#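 Compounds were pin-transferred onto hKGA, after which L-glutamine (1 mM solution) and a detection mix of glutamate oxidase, HRP and Amplex Red were added. Initial and 30 min RT fluorescence reads were collected.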
# BAZ2B block: BAZ2B (human) inhibition; AlphaScreen BAZ2B-H3K14Ac peptide displacement; Potency, µM (titrated, usually from 114 µM), for the others: at the highest dose activity change, negative = inhibition, usual class: inhibitors; hit rate 4.4% among 360,000; further: on the % scale 0 is the no-effect control and ±100 the full control effect; nearly all actives have a fitted effect of over 60% in size
#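 BAZ2B 50 nM plus b-H3(5-23)K14Ac 50 nM, PBS pH 7.4/0.01% Tween-20, 30 min RT; compound added (max 110 uM), 30 min RT; streptavidin donor/Ni-chelate acceptor beads 10 ug/mL final, 20 min dark; AlphaScreen read.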
# * marks the source's active call; other numbers are inactive results; ? = inconclusive; nt = no result given; ! = repeats disagree; [ ] = dose if it differs, or a comment. The call rests on the fitted dose curve; in most records, active means well fitted curve in the direction sought with a large enough effect; inconclusive means small, poorly fitted or top-dose-only effect, or another doubt; inactive means no such curve, though single readings can be large; an effect the other way counts as inactive or inconclusive. Potency means the concentration at half of the fitted maximal effect.
SMILES,HP1b chromo inh,JMJD2A Tudor inh,G9a block,GLS inh,BAZ2B block
CCCn1cc(S(=O)(=O)c2cc(C)ccc2C)c(=O)c2cc(F)c(N3CCCCCC3)cc21,17%,-19%,7%[59 µM],4%,-3%
O=[N+]([O-])c1ccc(C2NS(=O)(=O)N=C3CCCCCN32)cc1 (stereo not given),57%,1%,25µM*,0%,3%
O=C(CN1CCN(CC(=O)Nc2ccc(-c3ccccc3)cc2)CC1)Nc1ccc(F)cc1,-10%,-16%,35µM*,0%,-31%
CC(C)C[C@H]1COc2cccc(N3CCC[C@H]3CO)c2S(=O)(=O)N1,nt,nt,nt,14%,nt
CCOc1ccc2nc(N3CCN(C(=O)c4ccc5c(c4)CCCC5)CC3)sc2c1,-10%,-17%,12%[59 µM],-11%,-14%
CC1=C(C(=O)Nc2ccc(C)cc2C)C(c2ccc(O)cc2)n2nnnc2N1 (stereo not given),25%,-8%,-26%[59 µM],14%,-4%
CCC(C)Sc1nc2c(c(=O)[nH]c(=O)n2C)n1CC(O)COc1ccccc1C (stereo not given),-32%,-19%[57.1 µM],5.6µM*,-19%,9%
S=C(Sc1ccc(Cl)cc1)Sc1ccc(Cl)cc1,nt,nt,?,nt,-2%
Cc1ccc(S(=O)(=O)c2nc(-c3ccco3)oc2N2CCC(C)CC2)cc1,-6%,?,nt,4%,10µM*
Cc1sc(NC(=O)C2CCCC2)c(C#N)c1C,?,-19%,7.1µM*,3%,-1%
Cc1cc(C)c2sc(N(Cc3cccnc3)C(=O)CCOc3ccccc3)nc2c1,43%,-23%,4%[59 µM],-5%,-9%
CC(C(=O)NC1CCCC1)N(C(=O)c1ccc(-c2ccccc2)[nH]1)c1ccccc1F (stereo not given),-33%,22µM*,-1%[59 µM],-9%,?
CCOc1cc(CN2CCN(c3ccc(C(C)=O)cc3)CC2)ccc1OC,?,1.4µM*,32µM*,4%,56µM*
CC1CC(C)CN(c2oc(Cc3ccccc3)nc2C#N)C1 (stereo not given),?,?,11µM*,6%,14µM*
Cc1cc(=O)[nH]c2nnc(SCc3c(F)cccc3Cl)n12,37%,-9%,5%[59 µM],-10%,0%
COc1cc(C2CC(=O)N3CN(Cc4ccco4)CSC3=C2C#N)ccc1OCc1ccccc1 (stereo not given),?,22µM*,1.3µM*,-17%,45µM*
Cc1onc(-c2ccccc2)c1-c1n[nH]c(=S)n1-c1ccc(C(=O)O)cc1,29%,45µM*,?,23%,?
Fc1ccc(CNCc2ccccc2Cl)cc1,?,20µM*,2.8µM*,3%,nt
COc1cccc(-n2c(=O)c3ccccc3n3c(=S)[nH]nc23)c1,-2%,11µM*,1.6µM*,?,-20%
CCS(=O)(=O)N1Cc2ccccc2CC1C(=O)NC(C)C12CC3CC(CC(C3)C1)C2 (stereo not given),26%,-7%,14µM*,-12%,-7%
COC(=O)C1=C(C)N(Cc2ccc(OC)cc2)C(=O)C1,22%,-11%,8%[59 µM],-2%,34%
CCN1C=C(C(=O)c2ccccc2)C(=O)CC1,50%,-8%,nt,-8%,nt
CCCC(=O)Nc1nc(C)c(-c2csc(Nc3ccc(Cl)cc3)n2)s1,?,?,38%[0.501 µM],6%,28µM*
CCCCc1nn2c(=O)cc(COC(=O)c3ccccc3NC(=O)c3cccs3)nc2s1,46%,-3%,30%[59 µM],-5%,4%
Cc1ccc(S(=O)(=O)NCCNC(=O)c2nonc2N)cc1,36%,-7%[57.1 µM],4%[2.33 µM],2%,7%
SMILES,HP1b chromo inh,JMJD2A Tudor inh,G9a block,GLS inh,BAZ2B block
CCCOC(=O)CSc1nnc(-c2ccccc2)o1,52%,23%,-3%[59 µM],-13%,25%
COc1ccc(N2C(=O)CSC2c2cccs2)cc1 (stereo not given),12%,-10%,50µM*,11%,-8%
CCN1CCN(c2nc3ccccc3nc2C(C#N)C(=O)OC2CCCCC2)CC1 (stereo not given),-23%,?,-6%[12.7 µM],16%,?
Cc1cc(S(=O)(=O)N2CCC(N3CCCCC3)CC2)ccc1-n1cnnn1,32%,-12%,50µM*,-8%,?
Cc1ccc(-n2cc(CN(C)Cc3nccn3C)c(-c3ccc(F)cc3)n2)cc1,?,45µM*,nt,43%,20µM*
CCC(=O)N1CCC1(C)C(=O)Nc1ccc(Cl)c(Cl)c1 (stereo not given),nt,nt,nt,9%,nt
CCCCN=Cc1c(C)[nH]n(-c2ccccc2)c1=S,?,?,4.5µM*,10%,?
O=C(N/N=C/C=C/c1ccccc1)C(O)c1ccccc1 (stereo not given),20%,-14%,nt,-3%,nt
CN(C)NC(=S)Nc1cccc(C(F)(F)F)c1,28%,7%,nt,2%,0%
Cc1ccc(C)c(-n2c(-c3csc(C)c3C)n[nH]c2=S)c1,15%,25µM*,?,-15%,-30%
Brc1ccc(C2Nc3cccc4cccc(c34)N2)s1,?,-32%,25µM*,-3%,?
O=c1c(=O)n(-c2ccccc2)ccn1Cc1c(F)cccc1Cl,21%,-31%,-4%[59 µM],6%,?
CCCCn1c(N)c(N(CCOC)C(=O)c2ccc(-n3c(C)ccc3C)cc2)c(=O)[nH]c1=O,64%,1%,45µM*,9%,5%
O=C(CN1CCCCC1)N1CCCc2ccccc21,?,2.5µM*,?,6%,50µM*
COc1ccc(CCNC(=O)c2nc(SCc3ccc(F)cc3)ncc2Cl)cc1OC,10%,-19%,-2%[59 µM],-3%,-5%
O=C(N/N=C/c1sc(N2CCCCC2)nc1-c1cccs1)C1CC1,20%,?,25µM*,13%,13%
Cc1ccc(-c2nc3sc(CCNS(=O)(=O)c4cc(F)ccc4F)c(C)n3n2)cc1,41%,-10%,3%[59 µM],4%,3%
CCc1nc2c(OCc3ccc(OC(F)F)cc3)cccn2c1N(C)C(=O)c1ccc(OC)cc1,nt,nt,nt,-6%,nt
Nc1ccn([C@@H]2O[C@H](CNCC3=CCOc4ccc(O)cc43)[C@@H](O)[C@H]2O)c(=O)n1,nt,nt,nt,3%,nt
CCN(CC)S(=O)(=O)c1ccc(N2CCc3ccccc3C2)nc1,52%,19%,40µM*,-2%,13%
COC(=O)c1cccc(C(=O)N2CCCC(Nc3ccc(C)c(C)c3)C2)c1 (stereo not given),9%,-32%,50µM*,1%,?
CCOc1ccc(-c2cc(C(=O)NCCc3ccccc3)c3c(-c4ccc(C)cc4)[nH]nc3n2)cc1,38%,-1%,13%[59 µM],4%,25%
CN(C)c1ccc(N=C/C=C2\N(C)c3ccccc3C2(C)C)cc1,50µM*,-8%[11.4 µM],40µM*,60%,35µM*
COc1ccc2c(c1)c(C(=O)N/N=C/c1ccc(O)c(O)c1)c(C)n2C,-6%,-26%,50µM*,7.1µM*,?

# Assay outcomes (PubChem BioAssay)
